hcDAF-12 act: activators of H. contortus DAF-12 nuclear receptor. HEK293 hcDAF-12 lit1-tk-luc reporter, luminescence; 0% DMSO, 100% Δ7-dafachronic acid. activation, % at 6.8 µM. actives 1.4% (n = 370,000). AID 652067;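 active = activation above the mean of all tested compounds plus 3 SD, cut at about 5.5% in these data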
DAX1 inh-1: inhibitors of DAX1 repression of SF-1 activated StAR promoter; actives 1.1% (n = 370,000); HEK293T StAR-luciferase reporter, SF-1/DAX-1 repression relief; inhibition, % at 6.8 µM; AID 652010;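 active = inhibition above the mean over all tested compounds plus 3 SD, cut at about 3.6% in these data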;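 note: higher inhibition means more luminescence from relief of DAX-1 repression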
hgDAF12 agonist: hgDAF-12 agonism, primary luciferase screen | HEK293 GAL4-hgDAF12 UAS-luciferase reporter, agonist luminescence; normalized to butyrate control | activation, % at 6.8 µM | actives 1.8% (n = 370,000);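 active = activation above a cutoff set at the mean of all screened compounds plus 3 SD, cut at about 10% in these data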
DAX1 inh-2: inhibits human nuclear receptor DAX1. actives 0.99% (n = 340,000). P51843. inhibition, % at 6.75 µM. HEK293 Gal4-DAX1 luciferase reporter, luminescence;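 active = inhibition above the mean over all tested compounds plus 3 SD, cut at about 4.2% in these data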;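 note: inhibition shows as a rise in luminescence from relieved DAX1 repression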
Target sequence (P51843 207-470 limits assumed): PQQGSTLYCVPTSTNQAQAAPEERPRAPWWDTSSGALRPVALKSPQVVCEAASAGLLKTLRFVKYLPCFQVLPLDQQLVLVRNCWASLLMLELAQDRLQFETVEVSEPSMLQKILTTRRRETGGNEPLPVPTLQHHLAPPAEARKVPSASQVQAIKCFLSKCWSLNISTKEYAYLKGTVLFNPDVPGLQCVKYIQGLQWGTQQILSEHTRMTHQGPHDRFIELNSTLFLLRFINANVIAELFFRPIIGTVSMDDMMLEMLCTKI
ssDAF12 agonist: S. stercoralis DAF-12 activation, primary screen | HEK293 ssDAF-12/GRIP1 lit1-tk-luc reporter, luminescence; % of 3 µM dafachronic acid response | actives 1% (n = 370,000) | activation, % at 6.8 µM;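 active = activation above the mean over all tested compounds plus 3 SD, cut at about 0.9% in these data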
A number is an active result. Rows were chosen to be rich in hits. Some 4.1% of all compounds tested hit in one or more screens of this group.

Screening CN1N=C2c3ccccc3CCCC2C1c1ccc(F)cc1 (stereo not drawn) returned hcDAF-12 act 5.6, DAX1 inh-1 inactive, hgDAF12 agonist inactive, DAX1 inh-2 inactive and ssDAF12 agonist inactive.
For CCCCn1nnc(N(C(=O)c2cccs2)C(=O)c2cccs2)n1 the results were hcDAF-12 act inactive, DAX1 inh-1 inactive, hgDAF12 agonist inactive, DAX1 inh-2 5.7 and ssDAF12 agonist inactive.
CCc1cc(C(=O)NNC(=S)Nc2ccccc2C)cs1 was read as hcDAF-12 act inactive, DAX1 inh-1 3.6, hgDAF12 agonist 12, DAX1 inh-2 inactive and ssDAF12 agonist inactive.
For COc1ccc(-c2nc(NC(=O)Cn3c(=O)oc4ccccc43)sc2C)cc1 the results were hcDAF-12 act inactive, DAX1 inh-1 inactive, hgDAF12 agonist inactive, DAX1 inh-2 4.7 and ssDAF12 agonist inactive.
CCCC(=O)N1CCC1(C)C(=O)Nc1ccc2nccnc2c1 (stereo not drawn) was read as hcDAF-12 act inactive, DAX1 inh-1 inactive, hgDAF12 agonist 10.7 and ssDAF12 agonist inactive.
`O=[N+]([O-])c1ccccc1Nc1nc(-c2cccnc2)cs1` gave hcDAF-12 act 5.6, DAX1 inh-1 inactive, hgDAF12 agonist inactive, DAX1 inh-2 inactive and ssDAF12 agonist inactive.
CN(C)c1ccc(N=Nc2ccc(S(N)(=O)=O)cc2)cc1 was read as hcDAF-12 act inactive, DAX1 inh-1 inactive, hgDAF12 agonist 11.4, DAX1 inh-2 inactive and ssDAF12 agonist inactive.
`Clc1cc2nc(-c3cccnc3Cl)[nH]c2cc1Cl` gave hcDAF-12 act 6.2, DAX1 inh-1 3.8, hgDAF12 agonist 10.9, DAX1 inh-2 4.3 and ssDAF12 agonist 1.1.
N#CCn1cnc2c(oc3ccccc32)c1=O was read as DAX1 inh-2 inactive.
For O=C(O)c1cccc([N+](=O)[O-])c1C(=O)Nc1ccc2ccccc2c1 the results were hcDAF-12 act 6.5, DAX1 inh-1 inactive, hgDAF12 agonist inactive, DAX1 inh-2 inactive and ssDAF12 agonist 1.8.
O=C(NCCC1=CCCCC1)C1CCN(S(=O)(=O)c2ccccc2[N+](=O)[O-])CC1 was read as hcDAF-12 act inactive, DAX1 inh-1 inactive, hgDAF12 agonist inactive and ssDAF12 agonist inactive.
Screening O=C(N/N=C\c1ccc(F)cc1)c1csnn1 returned hcDAF-12 act inactive, DAX1 inh-1 inactive, hgDAF12 agonist 13.1, DAX1 inh-2 inactive and ssDAF12 agonist inactive.
CCNC(=S)N1CCC(n2cnc3ccccc32)CC1 was read as hcDAF-12 act inactive, DAX1 inh-1 inactive, hgDAF12 agonist inactive, DAX1 inh-2 4.6 and ssDAF12 agonist inactive.
Screening COc1ccc(NC(=O)Nc2cc(C)nn2-c2ccccc2)cc1 returned hcDAF-12 act inactive, DAX1 inh-1 inactive, hgDAF12 agonist inactive and ssDAF12 agonist inactive.
Screening O=C(NCC1CCCCC1)c1cc2ccccc2cc1O returned hcDAF-12 act inactive, DAX1 inh-1 inactive, hgDAF12 agonist inactive, DAX1 inh-2 inactive and ssDAF12 agonist inactive.
`O=C(NC1CCCCN(Cc2ccc(OC(F)(F)F)cc2)C1=O)c1ccc(F)c(F)c1` (stereo not drawn) gave hcDAF-12 act inactive, DAX1 inh-1 inactive, hgDAF12 agonist inactive and ssDAF12 agonist inactive.
CCc1nc(C)ccc1OCC(=O)N1CCc2c([nH]c3ccccc23)C1c1ccccn1 (stereo not drawn) was read as hcDAF-12 act inactive, DAX1 inh-1 inactive, hgDAF12 agonist inactive, DAX1 inh-2 inactive and ssDAF12 agonist inactive.
For Cn1c(SCc2ccccc2Cl)nc2c1c(=O)[nH]c(=O)n2C the results were hcDAF-12 act inactive, DAX1 inh-1 inactive, hgDAF12 agonist inactive, DAX1 inh-2 inactive and ssDAF12 agonist 1.5.
`COc1cccc2sc(N(CCCN(C)C)C(=O)c3ccc(S(=O)(=O)N4CCc5ccccc5C4)cc3)nc12` gave hcDAF-12 act inactive, DAX1 inh-1 inactive, hgDAF12 agonist inactive, DAX1 inh-2 inactive and ssDAF12 agonist inactive.
Cc1nc2sc3c(c2c(=O)o1)CCCC3 was read as hcDAF-12 act inactive, DAX1 inh-1 inactive, hgDAF12 agonist inactive, DAX1 inh-2 inactive and ssDAF12 agonist 1.0.
For CCCc1nc2ccc(C(=O)OC)cn2c1Cc1ccc(C)cc1 the results were hcDAF-12 act inactive, DAX1 inh-1 inactive, hgDAF12 agonist inactive and ssDAF12 agonist inactive.
Screening O=C(CCc1ccccc1)Nc1nc2c(F)cc(F)cc2s1 returned hcDAF-12 act inactive, DAX1 inh-1 inactive, hgDAF12 agonist inactive, DAX1 inh-2 inactive and ssDAF12 agonist inactive.
Cc1ccc(Cc2c(-c3cccc(Cl)c3)nc3ccc(Br)cn23)cc1 was read as hcDAF-12 act inactive, DAX1 inh-1 inactive, hgDAF12 agonist 11 and ssDAF12 agonist inactive.
C[C@H]1COc2cccc(N3CCCC3)c2S(=O)(=O)N1 was read as hcDAF-12 act inactive, DAX1 inh-1 inactive, hgDAF12 agonist inactive and ssDAF12 agonist inactive.
For Nc1nc2cc3c(cc2cc1C(=O)NCc1cccnc1)OCO3 the results were hcDAF-12 act inactive, DAX1 inh-1 inactive, hgDAF12 agonist inactive and ssDAF12 agonist inactive.
For COc1ccc2c(c1)CCc1c(C(=O)NCC(C)C)noc1-2 the results were hcDAF-12 act inactive, DAX1 inh-1 inactive, hgDAF12 agonist 13, DAX1 inh-2 5.6 and ssDAF12 agonist inactive.
Screening O=C(NCCCn1ccnc1)Nc1ccc(Cl)cc1 returned hcDAF-12 act inactive, DAX1 inh-1 inactive, hgDAF12 agonist inactive, DAX1 inh-2 inactive and ssDAF12 agonist inactive.
`O=C1OCC(CO)(CO)N=C1NNc1ccccc1[N+](=O)[O-]` gave hcDAF-12 act inactive, DAX1 inh-1 inactive, hgDAF12 agonist inactive, DAX1 inh-2 5.2 and ssDAF12 agonist inactive.
Screening CN1CCN(c2ccc(S(=O)(=O)N3CCCCC3)cc2NC(=O)c2ccc3ccccc3c2)CC1 returned hcDAF-12 act inactive, DAX1 inh-1 inactive, hgDAF12 agonist inactive, DAX1 inh-2 inactive and ssDAF12 agonist inactive.
`O=C(Nc1ccccc1Cl)c1sccc1-c1ccccc1` gave hcDAF-12 act inactive, DAX1 inh-1 inactive, hgDAF12 agonist inactive, DAX1 inh-2 inactive and ssDAF12 agonist inactive.
For Cc1cc(-n2c(C)cc(C(=O)COc3ccc(Cl)cc3C(N)=O)c2C)no1 the results were hcDAF-12 act inactive, DAX1 inh-1 inactive, hgDAF12 agonist inactive, DAX1 inh-2 inactive and ssDAF12 agonist inactive.
COc1cc(C2Nc3ccccc3C(=O)N2c2ccc3c(c2)OCCO3)ccc1OCC(C)C (stereo not drawn) was read as hcDAF-12 act inactive, DAX1 inh-1 inactive, hgDAF12 agonist 11.5, DAX1 inh-2 inactive and ssDAF12 agonist inactive.
For Cc1ccccc1CN1CCCCC(NC(=O)c2ccc(-c3ccccc3)cc2)C1=O (stereo not drawn) the results were hcDAF-12 act inactive, DAX1 inh-1 inactive, hgDAF12 agonist inactive and ssDAF12 agonist inactive.
`Cc1nc2ccc(NC(=O)c3sccc3C)cc2s1` gave hcDAF-12 act inactive, DAX1 inh-1 inactive, hgDAF12 agonist 12.1, DAX1 inh-2 inactive and ssDAF12 agonist inactive.
`COC(=O)c1cc2c(c3c4ccccc4n(S(C)(=O)=O)c13)C(=O)N(Cc1ccccc1)C2` gave hcDAF-12 act inactive, DAX1 inh-1 inactive, hgDAF12 agonist inactive and ssDAF12 agonist 2.8.
